The values that follow come from PubChem BioAssay (EPA / NIEHS).

Inconclusive results are not listed. Activity calls are given as the source filed them. The calls were made as follows, unless noted: active = hit-call score of the fitted dose curve at least 0.9, where 1 is the maximum; inactive = score below 0.9.

The nature of test [1]: CCTE_Shafer_MEA_dev_network_spike_duration_std: CCTE's Neural Network Formation Assay for Standard Deviation of Network Spike Duration, Shafer Lab (AID 2284052).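 Also: area under curve of spike duration SD across recording days 5 to 12; hits are decreases in network spike duration SD versus DMSO vehicle.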 The procedure, abridged:
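Rat cortical cultures, 1.5 x 10^5 cells/well, exposed continuously from plating to DIV 12 with media/compound renewal at DIV 5, 9. Spontaneous activity recorded DIV 5/7/9/12, AxIS adaptive spike detector; AUC across days; negative direction vs DMSO.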

Test [2] in a line: CCTE_Shafer_MEA_dev_per_network_spike_spike_number_mean: CCTE's Neural Network Formation Assay for Mean Number of Spikes in a Network Spike, Shafer Lab (AID 2284053). The procedure, abridged: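 Rat cortical primary cultures on 48-well MEA; compound from day 0, re-dosed with full media change DIV 5, 9. Recorded DIV 5, 7, 9, 12; spikes in 0.05 s window at network-spike peak ÷ total network spikes; AUC; loss vs DMSO.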

Test [3] can be described thus: CCTE_Shafer_MEA_dev_per_network_spike_spike_percent: CCTE's Neural Network Formation Assay for Percent of Spikes in a Network Spike, Shafer Lab (AID 2284054). The procedure, abridged:
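Read-out: percent of spikes falling in a 0.05 s window at network-spike peak, from spontaneous MEA recordings on days 5, 7, 9 and 12; trapezoidal AUC; loss of signal versus DMSO. Rat cortical cultures, compound present throughout.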

Test [4] in a line: CCTE_Shafer_MEA_dev_LDH: CCTE's Lactate Dehydrogenase Assay for Cytotoxicity in the Neural Network Formation Assay, Shafer Lab (AID 2284068; active = hit-call score of the fitted dose curve at least 0.9, where 1 is the maximum;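 also: exposure for twelve days from plating with re-dosing on DIV 5 and 9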). The procedure, abridged:
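Rat cortical primary neurons, MEA culture; dosing day 0–12, full medium plus compound exchange DIV 5, 9. Read-out: LDH enzyme activity, spectrophotometric. DMSO = negative control/baseline; signal loss → cytotoxicity.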

A short description of test [5]: CCTE_Shafer_MEA_dev_AB: CCTE's Alamar Blue Assay for Cytotoxicity in the Neural Network Formation Assay, Shafer Lab (AID 2284083; active = hit-call score of the fitted dose curve at least 0.9, where 1 is the maximum;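 also: resazurin reduction fluorescence as viability of cultured neurons; twelve days of exposure from plating with re-dosing on DIV 5 and 9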). The procedure, abridged: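 Rat cortical primary cultures, 1.5 x 10^5 cells/well on MEA; continuous compound exposure over 12 days of network development, re-dosed with full medium change DIV 5 and 9. Alamar Blue fluorescence; loss of signal = cytotoxicity vs DMSO baseline.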

A short description of test [6]: CCTE_Shafer_MEA_dev_mutual_information_norm: CCTE's Neural Network Formation Assay for Mutual Information Normalization, Shafer Lab (AID 2284091). The procedure, abridged: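 Neurons from rat cortex were seeded at 1.5 x 10^5 cells/well onto PEI-coated MEAs in a laminin drop, then exposed to compound from day 0 for twelve days. Network recordings on four days gave mutual information, summarised by AUC relative to DMSO.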

Test [7] can be described thus: CCTE_Shafer_MEA_dev_correlation_coefficient_mean: CCTE's Neural Network Formation Assay for Mean Correlation Coefficient, Shafer Lab (AID 2284093). The essentials: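 Rat cortical cultures, 1.5 x 10^5 cells/well, dosed from day 0 for 12 days. Spontaneous spikes recorded DIV 5/7/9/12; electrode-pair correlation coefficients averaged, AUC taken. Fit in loss direction vs DMSO.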

Test [8] is described as follows: CCTE_Mundy_HCI_Cortical_NOG_NeuriteLength: CCTE's Neurite Outgrowth Assay in rat cortical cells for Neurite Length, Mundy Lab (AID 2284213). The procedure, abridged:
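First, rat primary cortical cells were plated and, 2 h later, given test chemical as a 1/10 dilution. Finally, βIII-tubulin immunostaining enabled automated imaging of neurite length.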

Test [9] in a line: CCTE_Mundy_HCI_Cortical_Synap_Neur_Matur_NeuriteLength: CCTE's Synaptogenesis and Neurite Maturation Assay in rat cortical cells for Neurite Length, Mundy Lab (AID 2284214). The essentials:
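Read-out: high-content imaging of MAP2-labelled neurites, with synaptophysin and Hoechst co-stain, in rat cortical cultures fixed at DIV 12. Activity fitted in positive direction relative to DMSO baseline.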

Test [10] in a line: CCTE_Mundy_HCI_Cortical_Synap_Neur_Matur_NeuriteSpotCountPerNeuron: CCTE's Synaptogenesis and Neurite Maturation Assay in rat cortical cells for Neurite Spot Count per Neuron Count, Mundy Lab (AID 2284215). The essentials:
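Read-out: neurite-associated synaptophysin puncta per neuron, imaged by high-content analysis after MAP2, synaptophysin and Hoechst staining. Rat primary cortical cultures, dosed DIV 7 through DIV 12; DMSO served as baseline.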

Test [11] is described as follows: CCTE_Mundy_HCI_Cortical_Synap_Neur_Matur_SynapseCount: CCTE's Synaptogenesis and Neurite Maturation Assay in rat cortical cells for Synapse Count, Mundy Lab (AID 2284218). The essentials:
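Read-out: synapse number per neuron, automated high-content imaging of fixed cells immunostained for MAP2 and synaptophysin plus Hoechst nuclei. Rat primary cortical cultures, AraC at DIV 5, chemical dosing DIV 7–12. Positive-direction fit relative to DMSO.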

The nature of test [12]: CCTE_Mundy_HCI_hN2_NOG_NeuriteCount: CCTE's Neurite Outgrowth Assay in human hN2 cells for Neurite Count, Mundy Lab (AID 2284219; active = hit-call score of the fitted dose curve at least 0.9, where 1 is the maximum). The essentials: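 In this morphology assay, hNP1-derived neurons received test chemical 2 h post-plating and were fixed two days later in warm paraformaldehyde/sucrose containing Hoechst 33342. Neurites, labelled by rabbit anti-βIII-tubulin (1:800) and Alexa Fluor-488 (1:500), were counted automatically.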

The nature of test [13]: CCTE_Mundy_HCI_hN2_NOG_NeuriteLength: CCTE's Neurite Outgrowth Assay in human hN2 cells for Neurite Length, Mundy Lab (AID 2284220; active = hit-call score of the fitted dose curve at least 0.9, where 1 is the maximum). The essentials:
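Read-out is neurite length from high-content imaging of βIII-tubulin/Alexa Fluor-488-labelled neurons, referenced to DMSO controls.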

The nature of test [14]: CCTE_Mundy_HCI_hN2_NOG_NeuronCount: CCTE's Neurite Outgrowth Assay in human hN2 cells for Neuron Count, Mundy Lab (AID 2284221; active = hit-call score of the fitted dose curve at least 0.9, where 1 is the maximum). The essentials:
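Read-out is the number of betaIII-tubulin-positive neurons imaged by automated high-content analysis, with DMSO as negative control.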

A short description of test [15]: CCTE_Mundy_HCI_Cortical_NOG_NeuronCount: CCTE's Neurite Outgrowth Assay in rat cortical cells for Neuron Count, Mundy Lab (AID 2284236; active = hit-call score of the fitted dose curve at least 0.9, where 1 is the maximum;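 also: neurons counted by imaging betaIII-tubulin and Hoechst stained cortical cells; cells exposed to compound for about 48 hours before fixation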). The procedure, abridged: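 Read-out: neuron number by high-content imaging of betaIII-tubulin (Alexa Fluor-488) and Hoechst-labelled rat primary cortical cells.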
Test [16] in a line: CCTE_Mundy_HCI_hNP1_Casp3_7: CCTE's Caspase-Glo 3/7 Assay in human neuroprogenitor cells for Apoptosis, Mundy Lab (AID 2284240). The essentials:
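Luminescent caspase-3/7 readout, 26.5 h post-dose, in human neural progenitor cells from WA09 embryonic stem cells. Cells grew 40–44 h at 37 °C, 5% CO2 before chemical addition. Activity analysed as signal increase over DMSO baseline.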

Test [17] is described as follows: CCTE_Mundy_HCI_Cortical_Synap_Neur_Matur_NeuronCount: CCTE's Synaptogenesis and Neurite Maturation Assay in rat cortical cells for Neuron Count, Mundy Lab (AID 2284242; active = hit-call score of the fitted dose curve at least 0.9, where 1 is the maximum). The essentials:
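Rat cortical cultures; AraC DIV 5; chemical dosing + media change DIV 7 to DIV 12 (288.33 h readout). Fix, Hoechst, anti-MAP2/anti-synaptophysin immunostain; HCI neuron count vs DMSO baseline.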

Take `CN[C@]1(c2ccccc2Cl)CCCCC1=O`: the compound was called inactive in test [1], in [2], in [3], in test [5], in test [6] and in test [7]. For the same compound, the result in test [8], in [9], in test [10], in test [11], in test [12] and in test [13] was inactive. Moreover, the outcome in [14], in test [15], in test [16] and in [17] was inactive. Also, the AC50 (in general, the concentration at which the activity in the assay is half-maximal) in [4] is 9.27 µM (active).
